Assay outcomes as filed in PubChem.
GLA inh pH 4.5: blocks human alpha-galactosidase A at pH 4.5; 230,000 tested, under 10 active; P06280; AID 1467; activity change, negative = inhibition, % at 105 µM; purified enzyme, 4-MU-alpha-Gal fluorescence, pH 4.5;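 further: 0% = full activity with enzyme and -100% = basal without enzyme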
HTT cytoprotect: protects HTT-Q103 PC12 cells, measured by ATP; PC12 HTT-Q103 induced, cytoprotection, ATP luminescence, 40 h; Potency, µM (titrated, usually from 56.4 µM), without a hit: cytoprotection (ATP increase), hits mostly activators; 230,000 tested, 0.14% active; further: potency means the concentration at half of the fitted maximal effect; % of control where 0% means no effect; nearly all actives have a fitted effect of over 45% in size
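Rat PC12, Q103 Htt exon1-GFP fusion, ecdysone promoter; tebufenozide inducer 100 nM final; compound titration; qHTS, 1500 cells/well; ATPlite luminescent read.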
HTT aggregate: reduces HttQ103-GFP aggregates in PC12 cells. PC12 HttQ103-GFP aggregates, Acumen cytometry, 40 h. Potency, µM (doses to about 46.1 µM), without a hit: at the highest dose activity change, negative = inhibition, usual class: inhibitors. 220,000 tested, 1.1% active. AID 1688; further: potency means the concentration at half of the fitted maximal effect; on the % scale 0 is the no-effect control and ±100 the full control effect; nearly all actives have a fitted effect of over 60% in size
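Quantitative HTS on tebufenozide-induced (100 nM) PC12 cells stably expressing polyQ103 Huntingtin exon 1–GFP. Reduction of bright GFP aggregates, detected by laser scanning cytometry after lysis, identified actives across the titration.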
GLA spleen mod: inhibits or activates alpha-galactosidase in human spleen homogenate. human spleen homogenate, 4MU-alpha-Gal fluorescence, 40 min. Potency, µM (doses to about 80 µM), for inactives: top-dose activity change, negative = inhibition, usual class: inhibitors. 240,000 tested, 0.008% active. AID 2107;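 further: potency means the concentration at half of the fitted maximal effect; 0% = enzyme with vehicle and -100% = no enzyme basal signal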
Target sequence (P06280 32-429 limits assumed): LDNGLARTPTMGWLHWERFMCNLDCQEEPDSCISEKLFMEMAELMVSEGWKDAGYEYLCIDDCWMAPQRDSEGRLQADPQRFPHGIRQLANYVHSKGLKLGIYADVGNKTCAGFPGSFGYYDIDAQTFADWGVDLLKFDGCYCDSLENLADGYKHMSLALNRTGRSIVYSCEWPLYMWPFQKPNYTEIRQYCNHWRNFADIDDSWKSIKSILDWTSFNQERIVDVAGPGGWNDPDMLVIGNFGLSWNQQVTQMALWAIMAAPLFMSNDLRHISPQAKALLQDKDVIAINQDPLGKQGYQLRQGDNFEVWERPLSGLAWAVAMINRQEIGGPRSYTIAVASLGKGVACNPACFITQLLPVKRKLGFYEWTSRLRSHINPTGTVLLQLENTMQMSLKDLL
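qHTS titration in buffer at pH 5.0. Alpha-galactosidase activity in spleen homogenate was measured via 4-methylumbelliferone release from 1 mM fluorogenic substrate after 40 min at 37C and a pH 10 stop. AC50 came from Hill fits of control-normalized data.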
Numbers without * were called inactive; ? = inconclusive; · = no result shown; ! = not confirmed by another sample; [ ] = remark or other dose. The list is not random: actives were taken first. Their share in the collection is about 1.2%. The call rests on the fitted dose curve; in most records, active means well fitted curve in the direction sought with a large enough effect; inconclusive means small, poorly fitted or top-dose-only effect, or another doubt; inactive means no such curve, though single readings can be large; an effect the other way counts as inactive or inconclusive.

SMILES | GLA inh pH 4.5 | HTT cytoprotect | HTT aggregate | GLA spleen mod
Cc1ccc(Cl)cc1N1CCN(C(=O)C2CCN(S(=O)(=O)c3cccnc3)CC2)CC1 | 0 | 10% | 11µM* | 2%
Cc1cc(=O)[nH]c(SCCCOc2ccccc2Cl)n1 | 5 | -18% | ? | -1%
Cc1ccc(C(=O)Nc2ccc(S(=O)(=O)N3CCOCC3)cc2)cc1 | -18 | · | · | 1%
CCCCN(c1ccccc1)c1ncnc(N)c1[N+](=O)[O-] | -3 | 13% | 7.1µM* | 6%
O=C(CCCC(=O)NCC1CCCO1)NCC1CCCO1 (configuration not stated) | 0 | -11% | -10% | 1%
Cn1c(=O)c2c(nc(NCCO)n2CCc2ccccc2)n(C)c1=O | 9 | -23%[0.074 µM] | -11% | -3%
CCC(=O)N(C1=C(NC)C(=O)c2ccccc2C1=O)C(C)C | 4 | -110% | 28µM* | 2%
O=C(O)CCC[C@H](O)\C=C/C=C/C=C/[C@H](O)C/C=C\CCCCCO | 2 | -4% | · | 1%
Cc1cc(/C=N/n2cnnc2)c(C)n1-c1ccccc1 | 2 | -12% | 11% | -5%
CC1CC(C)CN(S(=O)(=O)c2ccc(C(=O)NCCCn3ccnc3)cc2)C1 (configuration not stated) | -5 | -125% | 7.9µM* | 1%
COc1cc2ncnc(NCc3ccc(C)cc3)c2cc1OC | -4 | -19%[10 µM] | 35µM* | -1%
Cc1nn(C)c(C)c1/C=C/C(=O)O | 1 | 11µM* | 13% | -4%
C[C@]12C[C@@](C)(C=C1/C=C/c1ccc(C(F)(F)F)cc1)C(=O)C[C@H]2c1ccc(C(F)(F)F)cc1 | -4 | 16% | · | 2%
O=C(Nc1cccc(F)c1)c1ccc(-c2ccccc2Cl)o1 | 9 | · | 7% | 1%
CC(=O)OCC1=C[C@H]2[C@@H]3C(C)(C)[C@]3(OC(C)=O)C[C@@H](C)[C@]2(O)[C@@H]2C=C(C)C(=O)[C@@]2(O)C1 | · | · | · | -10%
CN1c2ccccc2C(=O)N2CCc3c([nH]c4ccccc34)C21 (configuration not stated) | · | · | · | 4%
COc1ccc(C(=O)C(c2ccccc2)N2CCOCC2)cc1 (configuration not stated) | -5 | 14%[10 µM] | 0% | -10%
CCCOc1ccc(CSc2nc3ccccc3[nH]2)cc1 | -5 | -87% | 7.9µM* | 4%
O=S1(=O)C=C(Sc2nc3ccccc3s2)c2ccccc21 | 3 | 2µM* | 4.5µM* | 0%
Cc1ncc([N+](=O)[O-])n1Cc1ccccc1 | 6 | 22%[10 µM] | -12% | 1%
C[C@H](N)C(=O)N[C@@H](Cc1ccc(F)cc1)C(=O)N[C@@H](CCCN=C(N)N)C(=O)N[C@@H](CC1CCCCC1)C(=O)N[C@@H](CCCCN=C(N)N)C(=O)N[C@@H](Cc1ccc(O)cc1)C(N)=O | · | · | · | -16%
O=C(NNC(=O)C1CCN(S(=O)(=O)c2ccc(Cl)cc2)CC1)c1ccc(S(=O)(=O)N2CCCCC2)cc1 | 4 | 10%[10 µM] | 25µM* | -9%
COc1ccc(-c2csc(NCc3ccco3)n2)cc1 | -3 | -94%[10 µM] | 8% | 20%
CCN(CC)S(=O)(=O)c1ccc(C(=O)Nc2nnc(COC)o2)cc1 | -6 | -41% | 5% | -6%
C=C1CC[C@@H]2[C@](C)(CC[C@@H](O)[C@]2(C)CO)[C@@H]1C/C=C1/C(=O)OC[C@H]1O | · | 40µM* | · | ·
SMILES | GLA inh pH 4.5 | HTT cytoprotect | HTT aggregate | GLA spleen mod
CCCCCc1ccc(OCCCC[n+]2ccc(C)cc2)c(CCCCC)c1 | -1 | -68%[10 µM] | ? | -14%
O=C(O)c1ccc(-c2ccc3cc(C45CC6CC(CC(C6)C4)C5)c(O)cc3c2)cc1 | · | · | · | -7%
OCc1cc2c(cn1)[nH]c1ccccc12 | · | -12% | · | 7%
CCCNc1nc2c(c(=O)n(C)c(=O)n2C)n1CCc1ccccc1 | -9 | -37% | ? | 0%
C[C@H](NC(=O)CNC(=O)[C@@H](NC(=O)[C@H](Cc1ccccc1)NC(=O)CNC(=O)CNC(=O)[C@@H](N)Cc1ccccc1)[C@@H](C)O)C(=O)N[C@@H](CCCN=C(N)N)C(=O)N[C@@H](CCCCN)C(=O)N[C@@H](CO)C(=O)N[C@@H](C)C(=O)N[C@@H](CCCN=C(N)N)C(=O)N[C@@H](CCCCN)C(N)=O | · | · | · | 0%
NC(Cc1cccc(-c2ccccc2CP(=O)(O)O)c1)C(=O)O (configuration not stated) | -14 | · | · | 20%
O=C(N/N=C/c1cc(Br)ccc1O)C(=O)Nc1ccccc1OC(F)(F)C(F)F | -4 | -46% | 8.9µM* | 8%
CCCCCCCCCCCCCCCCn1cc[n+](C)c1 | -1 | -41%[10 µM] | 13µM*! | -5%
CCNc1nc(NCC)nc(N(C#N)CCOc2ccccc2)n1 | 6 | · | · | 4%
CS(=O)(=O)N(CCC#N)Cc1ccc(/C=C2\C(=O)Nc3ccccc32)o1 | -5 | -39% | 11µM* | -4%
FC(F)Sc1ccc(NC(=S)NC(c2ccccc2)c2ccccc2)cc1 | -7 | -132% | 13µM* | 2%
O=C(Cn1c2c(sc1=O)C1c3ccccc3OCC1CS2)Nc1ccc(Cl)c(Cl)c1 (configuration not stated) | -1 | 4%[10 µM] | 2.8µM* | 1%
CNC1=C(N(C(C)=O)c2ccc(Br)cc2)C(=O)c2ccccc2C1=O | 4 | · | 11µM* | -6%
O=C(COc1ccc(S(=O)(=O)NC2CCCCC2)cc1)N1CCN(c2cccc(Cl)c2)CC1 | -5 | -22% | 16µM* | -1%
Cc1cc(C)c[n+](C2=C([O-])c3ccccc3C(=O)/C2=N\S(=O)(=O)c2cccs2)c1 | -10 | -6%[1.9 µM] | -11% | -8%
C/C(=N/S(=O)(=O)c1ccc(Cl)c(Cl)c1)OCC(C)(C)C | · | 8%[10 µM] | · | ·
Cc1cc(Sc2nc(N)ncc2[N+](=O)[O-])ncn1 | -2 | -153% | ? | 2%
CN(Cc1c(F)cccc1Cl)c1ccc(S(=O)(=O)N2CCOCC2)cn1 | -5 | -42% | 3.5µM* | -1%
O=C(Nc1nc(-c2ccccn2)cs1)c1ccc(Cl)s1 | -18 | -95%[10 µM] | 0.89µM* | 2%
C=CCOCCN(C)C1=NS(=O)(=O)c2cc([N+](=O)[O-])ccc21 | 1 | -68% | -22% | 10%
O=[N+]([O-])c1ccc(Sc2n[nH]c(-c3ccc(Cl)cc3Cl)n2)nc1 | 3 | 0.79µM* | ? | -2%
Cn1c(=O)c2nc(NCc3ccccc3)cnc2n(C)c1=O | 0 | -12%[10 µM] | 1%[9.22 µM] | 11%
CCN(CC)c1ccc(/C=N/n2nnnc2N)c(O)c1 | -12 | -28% | 5.6µM* | -1%
O=S(=O)(Nc1cc(Sc2ncn[nH]2)c(O)c2ccccc12)c1ccccc1 | -17 | -209% | 4.5µM* | 15%
